High-throughput results from PubChem BioAssay.
Hits are enriched below; roughly 9% of the tested compounds scored in any of these assays.
LMNA splice mod = modulators of lamin A splicing; HeLa LMNA splicing GFP/RFP minigene ratio, 48 h; Potency, µM (series often up to 46.1 µM), for inactives: at the highest dose ratio change, negative = inhibition, hits mostly inhibitors; hit rate 0.01% among 200,000; active = well fitted inhibition curve with a large enough effect in the signal ratio, with a control signal flat, not every such curve was filed as active; inconclusive = small, poorly fitted or top-dose-only effect, or effect the other way, or a change in a side signal; the % refers to the signal ratio; note: % is set by controls: 0 for no effect and ±100 for the full control effect
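S3 HeLa cells stably expressing lamin A-EGFP splicing minigene plus DsRed2, 600 cells/well, 48 h compound exposure at 37C. Laser-scanning cytometry; analysed as GFP (500-530 nm)/RFP (575-640 nm) total intensity ratio; 0.5% DMSO vehicle.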
HTT ATP protect = cytoprotection in Huntington HTT-Q103 PC12 cell model; PC12 HTT-Q103 induced, cytoprotection, ATP luminescence, 40 h; AID 1471; hit rate 0.14% among 230,000; Potency, µM (highest dose often 56.4 µM), for inactives: cytoprotection (ATP increase), most hits filed as activators; note: % of control where 0% means no effect; nearly all actives have a fitted effect of over 45% in size
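Cells were plated at 1500 per well in phenol red-free DMEM with 5% equine and 5% calf serum. Tebufenozide (100 nM final) and compounds were added, then ATPlite reagent, and luminescence was read.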
Luc counter = counter-screen: inhibitors of Kinase-Glo firefly luciferase | Kinase-Glo luciferase, ATP luminescence, 8 min | Potency, µM (highest dose often 38.3 µM), for inactives: at the highest dose activity change, negative = inhibition, most hits filed as inhibitors | AID 1379 | hit rate 0.28% among 200,000; note: % is set by controls: 0 for no effect and ±100 for the full control effect; nearly all actives have a fitted effect of over 60% in size
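Inhibition of Kinase-Glo luciferase light generation was assessed at 10 uM ATP in pH 7.2 imidazole buffer, with luminescence measured after eight minutes at ambient temperature.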
HPGD block = inhibitors of human 15-hydroxyprostaglandin dehydrogenase (HPGD); P15428; purified HPGD, NADH fluorescence kinetic, PGE2 substrate; Potency, µM, inactives show at the highest dose activity change, negative = inhibition, most hits filed as inhibitors; hit rate 4.3% among 150,000; AID 894; active = well fitted inhibition curve with a large enough effect, not every such curve was filed as active; inconclusive = small, poorly fitted or top-dose-only effect, or another doubt; inactive = no such curve, though single readings can be large or run the other way; note: % is set by controls: 0 for no effect and ±100 for the full control effect
Target sequence (P15428 whole entry, looked up): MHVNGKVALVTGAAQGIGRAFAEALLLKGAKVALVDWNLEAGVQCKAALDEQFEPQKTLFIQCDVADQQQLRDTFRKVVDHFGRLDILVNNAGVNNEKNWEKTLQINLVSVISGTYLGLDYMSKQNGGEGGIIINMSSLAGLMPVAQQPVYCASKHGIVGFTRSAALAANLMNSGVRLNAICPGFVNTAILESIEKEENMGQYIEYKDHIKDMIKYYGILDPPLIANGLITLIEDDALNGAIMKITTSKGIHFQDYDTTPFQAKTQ
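NADH formation kinetics: reaction with 30 uM PGE2 and 1 mM NAD+ (final), 20 nM enzyme, Tris-HCl pH 8 with Tween 20, after 15 min compound preincubation at room temperature. Fluorescence change, last versus first of five reads.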
ALDH1A1 inh = blocks purified human ALDH1A1 activity | P00352 | Potency, µM (titrated, usually from 75.3 µM), inactives show at the top dose activity, negative = inhibition, hits mostly inhibitors | Purified ALDH1A1, NADH fluorescence, propionaldehyde substrate | AID 1030 | hit rate 7.3% among 220,000; active = well fitted inhibition curve with a large enough effect, not every such curve was filed as active; inconclusive = small, poorly fitted or top-dose-only effect, or another doubt; inactive = no such curve, though single readings can be large or run the other way;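 note: plate controls were no enzyme wells and a reference inhibitor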
Target sequence (P00352 whole entry, looked up): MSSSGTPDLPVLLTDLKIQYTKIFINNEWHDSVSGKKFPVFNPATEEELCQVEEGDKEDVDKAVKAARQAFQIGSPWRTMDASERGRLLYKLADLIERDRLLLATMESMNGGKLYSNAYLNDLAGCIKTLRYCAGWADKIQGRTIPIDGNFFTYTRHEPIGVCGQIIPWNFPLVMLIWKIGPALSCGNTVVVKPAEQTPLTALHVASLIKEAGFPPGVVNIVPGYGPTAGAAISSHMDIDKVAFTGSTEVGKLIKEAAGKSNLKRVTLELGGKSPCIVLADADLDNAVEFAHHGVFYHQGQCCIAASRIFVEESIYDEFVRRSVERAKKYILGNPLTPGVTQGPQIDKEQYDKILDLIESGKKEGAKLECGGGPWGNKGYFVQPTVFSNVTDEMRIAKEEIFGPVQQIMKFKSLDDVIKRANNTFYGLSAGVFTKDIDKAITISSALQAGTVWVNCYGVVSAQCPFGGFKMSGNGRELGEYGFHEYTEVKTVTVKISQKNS
HTT aggregate = reduces HttQ103-GFP aggregates in PC12 cells. PC12 HttQ103-GFP aggregates, Acumen cytometry, 40 h. Potency, µM (top dose mostly 46.1 µM), without a hit: top-dose activity change, negative = inhibition, hits mostly inhibitors. hit rate 1.1% among 220,000. AID 1688; note: % is set by controls: 0 for no effect and ±100 for the full control effect; nearly all actives have a fitted effect of over 60% in size
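Using laser scanning cytometry, GFP-positive aggregates were counted after lysis of PC12 cells induced with 100 nM tebufenozide to express HTT exon 1 Q103–GFP. Compounds were tested in titration.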
* hit, by the source's call; ? = inconclusive; . = no result given; [ ] = dose if it differs, or a comment. Unless noted, calls come from the whole dose curve; as a rule, active = well fitted curve in the direction sought with a large enough effect; inconclusive = small, poorly fitted or top-dose-only effect, or another doubt; inactive = no such curve, though single readings can be large; an effect the other way counts as inactive or inconclusive. Potency is the fitted concentration of half-maximal effect.

SMILES	LMNA splice mod	HTT ATP protect	Luc counter	HPGD block	ALDH1A1 inh	HTT aggregate
CCN(CC)C(=O)CN(c1ccc(C)cc1)S(=O)(=O)c1ccc(SC)cc1	7.6%	8.6%	-1.7%	-8.1%	14.1µM*	5.9%
Cc1ccsc1/C=C1\SC(N2CC(C)OC(C)C2)=NC1=O (configuration not stated)	-17.6%	?	-0.6%	-15.6%	17.8µM*	1.7%
COCCn1nnnc1CN1CCC(NC(=O)c2ccc(Br)cc2)CC1	-7.4%	9.4%[10 µM]	0.9%	-11.1%	5.2%	4.2%
CCOC(=O)c1c(CN2CCN(C)CC2)oc2ccc(O)cc12	2.8%	0.0%	-3.8%	-13.0%	?	-5.6%
O=C(Oc1cccc2cccnc12)c1cccc([N+](=O)[O-])c1	.	-46.8%[10 µM]	-2.6%	.	5.1%	-26.3%[9.22 µM]
Cc1ccc(-n2c(-c3ccccc3)c[nH]c2=S)cc1	.	-11.7%	.	.	2.5%	-23.6%
CCCC(c1nnnn1C(C)(C)CC)N1CCN(C2CCCC2)CC1 (configuration not stated)	4.4%	3.9%	13.7%	-5.3%	6.6%	3.8%
Cc1cccc(NC(=S)NC(C)(C)CC(C)(C)C)c1	-10.6%[46 µM]	8.91µM*	-2.1%	.	3.3%	?
NS(=O)(=O)c1ccc(CCNC(=O)Cc2c[nH]c3ccccc23)cc1	0.1%	2.3%[10 µM]	1.8%	1.7%	22.6%	-1.9%
CCCOC(=O)Nc1ccc(N2CCCCC2)cc1	11.3%	-94.6%[10 µM]	-6.6%	?	0.4%	18.3%
O=C(c1ccccc1)c1ccc2nc[nH]c2c1	0.9%	0.4%[10 µM]	1.6%	22.4µM*	?	?
Cc1ccc(NC2c3ncccc3C(=O)N2Cc2cccs2)cc1 (configuration not stated)	22.7%[9.22 µM]	-25.1%	1.8%	.	28.2µM*	-2.0%
O=C(NC(=S)Nc1ccccc1)c1csnn1	9.0%	-18.8%	0.1%	-29.4%	7.94µM*	15.0%
Cc1ccsc1/C=C/C1=Cc2c(sc(NC(=O)CSc3n[nH]c(N)n3)c2C#N)C(C)(C)C1	-1.0%	32.5%	-1.2%	?	?	12.2%[9.22 µM]
Cc1ccc2c(c1C)NC(C(=O)O)C1CC=CC21 (configuration not stated)	?	0.8%[10 µM]	-12.9%	10µM*	12.6µM*	-8.6%
Nc1nnnn1CC(=O)N/N=C/c1cc([N+](=O)[O-])ccc1Cl	5.3%[46 µM]	-37.2%	0.2%	.	0.5%	-15.9%
CC(C)(C)CN1CCNC(=O)C1CC(=O)NCc1cccc(-n2cccn2)c1 (configuration not stated)	3.0%[46 µM]	22.5%[10 µM]	6.3%	.	-17.3%	5.8%[9.22 µM]
Cc1cc(NC(=O)CCS(=O)(=O)c2nc(-c3ccccc3)cc(C(F)(F)F)n2)no1	?	-32.6%	3.0%	?	-1.1%	.
CCc1onc(C)c1C(=O)Nc1cc(C)ccc1OC	9.5%	-12.0%	1.4%	-7.7%	?	-2.6%
COc1cccc(N2CC(NC(=O)c3cc4ccccc4o3)CC2=O)c1 (configuration not stated)	-4.8%[46 µM]	.	.	.	.	.
CCCCCn1c(CN2CCN(c3cccc(Cl)c3)CC2)nc2c1c(=O)n(C)c(=O)n2C	?	-13.9%[0.074 µM]	-0.1%	-12.0%	3.55µM*	?
Cc1cccc(N2CCN(C3=NC(=O)/C(=C\c4cn[nH]c4-c4ccccc4)S3)CC2)c1	-12.0%	9.6%[10 µM]	2.2%	-12.6%	3.3%	-2.8%
CSc1nnc2c3cc(F)ccc3n(Cc3ccccc3)c2n1	5.1%	11.0%	-0.5%	-10.9%	?	-1.2%
Cc1ccc2[nH]c3c(c2c1)CN(C(=O)CN1CCN(Cc2ccc4c(c2)OCO4)CC1)CC3	-4.1%	6.7%	-1.0%	-12.9%	?	?
COC(=O)c1cccc(NC(=S)NCc2ccc(Cl)cc2)c1	-0.7%	10.6%[10 µM]	1.0%	-25.6%	-13.6%	-12.9%
SMILES	LMNA splice mod	HTT ATP protect	Luc counter	HPGD block	ALDH1A1 inh	HTT aggregate
O=C(Nc1ccccc1C(=O)N1CCOCC1)c1ccco1	-2.5%	-7.7%	7.1%	-2.1%	-0.5%	5.9%
CC(C)NCc1nnc(-c2ccccc2Cl)o1	.	-5.7%	.	.	-7.6%	6.4%
O=C(Nc1ccc(Cl)c([N+](=O)[O-])c1)C(NCCCO)c1ccccc1 (configuration not stated)	1.2%	18.4%[10 µM]	2.7%	-2.7%	0.708µM*	16.4%
O=C(O)c1ccc2c(c1)C1C=CCC1C(c1ccncc1)N2 (configuration not stated)	.	17.9%[10 µM]	.	.	.	-27.4%[9.22 µM]
COC(=O)NC(/C=C/c1ccccc1)[C@]1(C(C)=O)CCCC1=O (some centres not stated)	.	-1.3%[10 µM]	.	.	-10.1%[13.5 µM]	.
CS(=O)(=O)c1cnc2c(-c3ccsc3)cnn2c1N	?	-21.4%[10 µM]	-0.9%	.	7.8%	1.6%
CCNC(=O)[C@@H]1O[C@@H](n2cnc3c(N)nc(NCCc4ccc(CCC(=O)O)cc4)nc32)[C@H](O)[C@@H]1O	.	-22.2%[1.9 µM]	.	.	.	.
Cc1ccc(-n2c(Cc3cccn3C)nnc2SCC(=O)NC2CCCCC2)cc1	4.7%	-26.4%	-1.4%	-3.6%	-0.6%	29.3%
CC(=O)NC1(c2ccc(F)cc2)CCN(C(=O)Nc2ccc(F)cc2F)CC1	4.4%	-96.7%[10 µM]	-0.3%	-10.0%	7.1%	3.16µM*
O=S(Cc1ccc(Cl)cc1)c1ncc(CO)n1Cc1ccccc1 (configuration not stated)	4.2%[46 µM]	-8.0%	2.4%	.	6.0%	-6.2%
COc1cccc(Cn2c(Oc3ccccc3)nc3c2c(=O)n(C)c(=O)n3C)c1	-8.1%	-3.3%[10 µM]	-1.3%	-21.7%	0.251µM*	-27.9%
O=C(c1cc(=O)[nH]c2ccccc12)N1CCN(c2ccc([N+](=O)[O-])cc2)CC1	.	6.3%[10 µM]	.	.	2.99µM*	22.1%[9.22 µM]
O=C(c1ccc(Br)o1)N(Cc1ccccc1)Cc1ccccc1	?	-31.6%	1.8%[39.9 µM]	-18.3%	0.794µM*	-18.3%
Cc1c(C(=O)NN)sc(-c2ccccc2)c1C#N	.	-20.0%	-2.9%	.	1.26µM*	-10.2%
O=C(NCCN1CCOCC1)C1CCC(CNS(=O)(=O)c2ccccc2)CC1 (configuration not stated)	-6.3%	.	2.0%	-11.7%	12.6µM*	1.0%
COc1cccc(NC(=O)Nc2cccc(C(=O)O)c2)c1	18.2%[46 µM]	-28.0%[10 µM]	-11.2%	.	5.9%	-15.2%[9.22 µM]
Cn1cccc1/C=C1\CCC/C(=C\c2cccn2C)C1=O	?	-47.8%	-1.9%	-1.0%	7.94µM*	-2.0%
Cc1ccc(CN(C(=O)c2csnn2)C(C(=O)NC2CCCC2)c2ccc(C)o2)cc1 (configuration not stated)	-13.4%	-14.8%[10 µM]	0.4%	-17.1%	14.1µM*	3.3%
COc1cc(C(=O)NC(=S)Nc2ccc3c(c2)C(=O)N(C)C3=O)cc(OC)c1OC	-6.8%	.	0.6%	-3.9%	1µM*	8.7%
C=CCNC(=S)Nc1sc2c(c1C(=O)OCC)CC(C(C)C)OC2 (configuration not stated)	-25.6%	-64.8%	-4.1%	-29.1%	11.2µM*	?
Nc1nnc(CC(c2ccccc2)c2ccccc2)s1	-7.7%	12.7%	-3.0%	22.4µM*	1.5%	7.2%
Cc1[nH]n(-c2ccccc2)c(=O)c1C=Nc1ccc(S(=O)(=O)NC(N)=O)cc1	.	13.3%[10 µM]	.	.	.	24.9%[9.22 µM]
